Reference: PubChem BioAssay (NCI)
The panel holds about 79,000 compounds, 15% with a hit somewhere; the sample as a whole holds those more often. Values without a mark were called inactive. Calls of active or inactive are those of the source. No stated cut-off is given here; in the data, active means growth inhibition above about 70%; inactive means the rest.

Key:
[1] = NCI Yeast Anticancer Drug Screen. Data for the rad50 strain (AID 155);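 further: 0% = growth of vehicle-only cultures of the same strain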; conditions: S. cerevisiae rad50 strain growth inhibition, hits give high values
Procedure, shortened: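 Relative growth inhibition (compound vs vehicle) was measured in yeast with a defined repair-gene alteration.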

[2] = NCI Yeast Anticancer Drug Screen. Data for the mec2-1 strain (AID 157); conditions: S. cerevisiae mec2-1 strain, hits give high values
Procedure, shortened: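 Each compound was tested on mec2-1 yeast, a strain altered in DNA damage repair or cell cycle control. Growth inhibition is reported relative to vehicle.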

[3] = NCI Yeast Anticancer Drug Screen. Data for the sgs1 mgt1 strain (AID 161);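 further: 0% = growth of cultures given vehicle only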; conditions: S. cerevisiae sgs1 mgt1 strain, hits give high values
Procedure, shortened: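 Inhibition of yeast growth, normalised to vehicle-treated controls, is reported for a strain bearing genetic alterations in DNA damage repair.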

[4] = NCI Yeast Anticancer Drug Screen. Data for the cln2 rad14 strain (AID 165);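 further: 0% = growth equal to vehicle treated cultures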; conditions: S. cerevisiae cln2 rad14 strain, hits give high values
Procedure, shortened: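 Test compounds were added to cln2 rad14 yeast cultures; inhibition of growth was then determined by comparison with vehicle treatment.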

[5] = NCI Yeast Anticancer Drug Screen. Data for the bub3 strain (AID 167); conditions: S. cerevisiae bub3 mutant strain, hits give high values
Procedure, shortened: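 Screening used yeast with an engineered genetic alteration affecting cell cycle control. Compound-exposed cultures were compared with vehicle cultures, and reduced growth was taken as inhibition.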

[6] = NCI Yeast Anticancer Drug Screen. Data for the mlh1 rad18 strain (AID 175); conditions: S. cerevisiae mlh1 rad18 strain growth inhibition, hits give high values
Procedure, shortened: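 Inhibition values reflect reduced growth of mutant yeast versus vehicle-treated controls following compound exposure; the mutations affect DNA damage repair.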

[7] = at 5.0 µM (retest, dose inferred, filed as 0.5)
[8] = at 50.0 µM (retest, dose inferred, filed as 5.0)

Structure (SMILES) | growth inhibition [1, 7] | growth inhibition [1, 8] | growth inhibition [2, 7] | growth inhibition [2, 8] | growth inhibition [3, 7] | growth inhibition [3, 8] | growth inhibition [4, 7] | growth inhibition [4, 8] | growth inhibition [5, 7] | growth inhibition [5, 8] | growth inhibition [6, 7] | growth inhibition [6, 8] | growth inhibition ([1]; at 50.0 µM) | growth inhibition ([2]; at 50.0 µM) | growth inhibition ([4]; at 50.0 µM) | growth inhibition ([5]; at 50.0 µM) | growth inhibition ([6]; at 50.0 µM) | growth inhibition ([3]; at 50.0 µM)
O=C(CBr)OCCBr | 59% | 99% (active) | 33% | 99% (active) | 73% (active) | 100% (active) | 25% | 98% (active) | 56% | 99% (active) | 29% | 98% (active) | – | – | – | – | – | –
CCCCCCCC[As](C)(=O)O | -151% | -121% | -54% | -47% | – | – | -72% | -59% | -75% | -71% | -144% | -88% | 4.95% | 2.85% | 11.4% | -12.1% | 6.2% | –
NS(=O)(=O)CCl.[Hg] | 13% | 99% (active) | 17% | 100% (active) | 15% | 100% (active) | 3% | 98% (active) | 2% | 99% (active) | -16% | 93% (active) | – | – | – | – | – | –
c1ccc([As+](c2ccccc2)(c2ccccc2)c2cccc3ccccc23)cc1 | 88% (active) | 99% (active) | 90% (active) | 99% (active) | – | – | 86% (active) | 99% (active) | 90% (active) | 99% (active) | 88% (active) | 99% (active) | 99% (active) | 99.1% (active) | 99% (active) | 98.8% (active) | 98.8% (active) | –
O=[N+]([O-])c1cc(Cl)c(Cl)cc1[N+](=O)[O-] | 83% (active) | 99% (active) | 16% | 99% (active) | 41% | 100% (active) | -2% | 99% (active) | 14% | 99% (active) | -11% | 98% (active) | – | – | – | – | – | –
C/C(=N\NC(=S)N1CC2CCC(CC2)C1)c1nccs1 | 89% (active) | 98% (active) | 77% (active) | 99% (active) | 92% (active) | 99% (active) | 86% (active) | 98% (active) | 95% (active) | 99% (active) | 95% (active) | 98% (active) | – | – | 87.2% (active) | 86.5% (active) | – | 87% (active)
CC(=O)[CH-]C(C)=O.CC(=O)[CH-]C(C)=O.N=CC=N.[Sn+2] | 95% (active) | 98% (active) | – | – | 98% (active) | 99% (active) | 87% (active) | 97% (active) | 98% (active) | 99% (active) | – | – | 88.2% (active) | – | 93.5% (active) | 93.3% (active) | – | 94.2% (active)
CCOC(=O)[C]1([Pb]([CH3])([CH3])[CH3])N=NC(C(=O)OC)=C1C(=O)OC (centres undefined) | 6% | 32% | – | – | 2% | 22% | 4% | 5% | -2% | 32% | 1% | -2% | 68.8% | – | 14.2% | 15.9% | 30.7% | 29.8%
C[Se]C([Se]C)=C([Se]C)[Se]C | 9% | 95% (active) | 3% | 91% (active) | – | – | 2% | 59% | 5% | 92% (active) | 1% | 94% (active) | 29.5% | 99% (active) | 45.2% | -0.4% | 85.3% (active) | –
C[CH2][Sn]([O][Sn]([Cl])([CH2]C)[c]1ccccc1)[c]1ccccc1 (centres undefined) | 10% | 97% (active) | – | – | -9% | 96% (active) | 28% | 96% (active) | 9% | 97% (active) | 17% | 98% (active) | 81.5% (active) | – | 81.9% (active) | 78.1% (active) | 87% (active) | 80.9% (active)
C[CH2][Sn]([CH2]C)([CH2]C)[CH2]C | 6% | 54% | 3% | 22% | -3% | 58% | -6% | 12% | 0% | 35% | -8% | 44% | – | – | – | – | – | –
O=C([O][Hg][CH2]C1COC([CH2][Hg][O]C(=O)c2ccccc2)CO1)c1ccccc1 (centres undefined) | 98% (active) | 98% (active) | 99% (active) | 99% (active) | 99% (active) | 99% (active) | 97% (active) | 98% (active) | 100% (active) | 99% (active) | 98% (active) | 98% (active) | – | – | 90.6% (active) | 89.7% (active) | – | 89.5% (active)
CCC(=O)O.[Ag] | 98% (active) | 98% (active) | – | – | 99% (active) | 98% (active) | 98% (active) | 97% (active) | 99% (active) | 97% (active) | 99% (active) | 97% (active) | 91.2% (active) | – | 90.3% (active) | 91% (active) | 90.3% (active) | 91.6% (active)
O=[N+]([O-])c1c[c]([Hg][Cl])c(O)[c]([Hg][Cl])c1 | 44% | 99% (active) | 52% | 99% (active) | – | – | 94% (active) | 97% (active) | 99% (active) | 91% (active) | 41% | 99% (active) | 88.7% (active) | 92.4% (active) | 91% (active) | 90.1% (active) | 89.2% (active) | –
c1cc2n[pH]nc2cn1 (centres undefined) | -10% | 5% | -3% | -8% | – | – | 5% | -8% | -1% | 2% | 6% | 6% | 5.55% | 11.2% | 1.2% | 11.6% | 43.5% | –
O=C1C=C(N2CC2)C(=O)C=C1N1CC1 | 91% (active) | 98% (active) | 90% (active) | 99% (active) | 27% | 41% | 24% | 25% | 20% | 55% | 94% (active) | 97% (active) | – | – | 89.2% (active) | 87.7% (active) | – | 88% (active)
COc1ccc(/C=C/[N+](=O)[O-])cc1 | 71% (active) | 99% (active) | 27% | 100% (active) | 65% | 100% (active) | 11% | 99% (active) | 14% | 99% (active) | -11% | 99% (active) | – | – | – | – | – | –
N#CSCC(=O)O (tested in a mixture with another compound) | 2% | -6% | – | – | 3% | 5% | -4% | 3% | -3% | -3% | 0% | -6% | 0.5% | – | 25.1% | 6.3% | -7.75% | 5.85%
Cc1cccc(C)c1N=C(N)N[N+](=O)[O-] | 45% | 96% (active) | 53% | 97% (active) | 90% (active) | 98% (active) | 57% | 98% (active) | 27% | 97% (active) | 33% | 99% (active) | 89.5% (active) | 90.3% (active) | – | – | 88% (active) | –
N#CC(C#N)=Cc1c(O)ccc2ccccc12 | 15% | 76% (active) | – | – | 2% | 32% | 18% | 48% | 10% | 62% | 19% | 81% (active) | 78.5% (active) | – | 61.2% | 68% | 81.5% (active) | 66%
C[N+](C)(C)CC1CCCc2ccccc2C1=O (centres undefined) | 22% | 90% (active) | 20% | 97% (active) | – | – | 6% | 43% | 32% | 99% (active) | 30% | 98% (active) | 88% (active) | 85.9% (active) | 81% (active) | 88.1% (active) | 90.5% (active) | –
O=C(CBr)OCC(O)CCl (centres undefined) | 92% (active) | 99% (active) | 70% (active) | 100% (active) | 96% (active) | 100% (active) | 49% | 99% (active) | 79% (active) | 100% (active) | 47% | 99% (active) | – | – | – | – | – | –
C/C(=C\c1ccccc1)[N+](=O)[O-] | 96% (active) | 99% (active) | – | – | 26% | 98% (active) | 11% | 97% (active) | 12% | 99% (active) | 35% | 99% (active) | 98.7% (active) | – | 46.9% | 94.2% (active) | 99.3% (active) | 92.4% (active)
